Screening results as filed in PubChem.
GLP-1R agonist: qHTS of GLP-1 Receptor Agonists; hit rate 0.007% among 380,000; Potency, µM (highest dose often 45.6 µM), inactives show at the highest dose activation, most hits filed as activators; HEK293 GLP-1R CRE-luciferase, luminescence, 4-6 h; cells express a hypersensitive GLP-1R form; AID 624172, 2012; Glucagon-like peptide 1 receptor (Homo sapiens), P43220; also: % of control where 0% means no effect
PTHR1 agonist: qHTS for PTHR1 Agonists: Primary Screen; AID 743266, 2014; Potency, µM (series often up to 115 µM), inactives show at the highest dose activation, actives largely listed as activators; Parathyroid hormone/parathyroid hormone-related peptide receptor (Homo sapiens), Q03431; hit rate 0.075% among 410,000; HEK293 GP2 PTHR1 cells, GloSensor cAMP luminescence, 1 h; also: nearly all actives have a fitted effect of over 55% in size
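HEK-293-derived GP2 cells expressing PTHR1 and a GloSensor cAMP reporter, 3,000/well, plated overnight, given luciferin plus IBMX (each 0.5 mM as added) for 1 h at 37 °C, then compound for 1 h at 37 °C. Luminescence was read after 15 min at room temperature.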
GLP-1R inv ag: qHTS of GLP-1 Receptor Inverse Agonists (Inhibition Mode). Potency, µM (series often up to 38.3 µM), inactives show at the highest dose activity change, negative = inhibition, usual class: inhibitors. hit rate 1.6% among 410,000. AID 624417, 2012. HEK293 GLP-1R CRE-luciferase, luminescence, 24 h; GLP-1R form is constitutively active. Glucagon-like peptide 1 receptor (Homo sapiens), P43220; also: % is scaled to controls: 0 for no effect and ±100 for the full control effect; nearly all actives have a fitted effect of over 55% in size
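Using stably transfected HEK293 (constitutively active GLP-1R, cAMP-luciferase reporter), compounds were incubated 24 hr and luciferase measured by luminescence.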
HEK293 tox: qHTS of GLP-1 Receptor Inverse Agonists: Cytotox Screen | HEK293 cAMP-luciferase reporter cells, luminescence, 24 h | Potency, µM (series often up to 38.3 µM), for inactives: top-dose activity change, negative = inhibition, hits mostly inhibitors | hit rate 0.13% among 410,000 | AID 624418, 2012;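 also: loss of luciferase light is scored as toxicity; % is scaled to controls: 0 for no effect and ±100 for the full control effect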
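Here, cytotoxicity is scored as loss of luminescence. The MLSMR collection was tested on cells seeded in medium containing 10% Nu serum, with a 24 hr compound exposure preceded by 12 hours of culture.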
An asterisk follows results filed as active; [ ] = another dose, or the depositor's remark. Most compounds without a hit are left out; they make up all but 1.7% or so of the library. Calls follow the shape of the dose curve; as a rule, active = well fitted curve in the direction sought with a large enough effect; inconclusive = small, poorly fitted or top-dose-only effect, or another doubt; inactive = no such curve, though single readings can be large; an effect the other way counts as inactive or inconclusive. Potency is read from the fitted curve at half-maximal effect.

Screening Cc1ccc(C(=O)Nc2ncc3c(Cl)cccc3n2)cc1 returned GLP-1R agonist -33%, PTHR1 agonist inactive, GLP-1R inv ag 7.1µM* and HEK293 tox -24%.
`O=C(N/N=C/c1cccs1)c1n[nH]c2c1CCCC2` gave GLP-1R agonist -2%, PTHR1 agonist -35%, GLP-1R inv ag 3.2µM* and HEK293 tox -34%.
CCCOC1CCCN(C(=O)c2ccc(OC3CCN(C(=O)COC)CC3)cc2)C1 (stereo unspecified) was read as GLP-1R agonist -6%, PTHR1 agonist inactive, GLP-1R inv ag 11µM* and HEK293 tox 10µM*.
For Cc1c(C)n(CC(O)CNc2ccccc2)c2ccccc12 (stereo unspecified) the results were GLP-1R agonist 11%, PTHR1 agonist -7%, GLP-1R inv ag 10µM* and HEK293 tox 7%.
For COC(=O)c1cc(C(=O)N2CCN(c3ccccc3OC)CC2)cc([N+](=O)[O-])c1 the results were GLP-1R agonist 22%, PTHR1 agonist inactive, GLP-1R inv ag 1µM* and HEK293 tox inconclusive.
COc1ccc(/C=C2/CSC/C(=C/c3ccc(OC)c(OC)c3)C2=O)cc1OC was read as GLP-1R agonist 9%, PTHR1 agonist -32%, GLP-1R inv ag 5µM* and HEK293 tox -35%.
For O=C(Nc1nc2ccccc2n1CCN1CCOCC1)c1ccc(Cn2cc([N+](=O)[O-])cn2)o1 the results were GLP-1R agonist -1%, PTHR1 agonist -64%, GLP-1R inv ag 21% and HEK293 tox -27%.
For CC(C)(C)c1ccc(C(=O)Nc2ccc(Cl)cc2)cc1 the results were GLP-1R agonist 0%, PTHR1 agonist inactive, GLP-1R inv ag 18% and HEK293 tox -3%.
For O=c1cc2nc(-c3ccccc3)nc(SCc3cccc(Br)c3)n2[nH]1 the results were PTHR1 agonist inactive, GLP-1R inv ag 10% and HEK293 tox 7%.
CC/C(O)=N/S(=O)(=O)c1ccc(-c2c(-c3ccccc3)noc2C)cc1 was read as GLP-1R agonist 0%.
For COc1cnc(-c2ccccc2)nc1Oc1cccc(C)c1C the results were GLP-1R agonist 5%, PTHR1 agonist inactive, GLP-1R inv ag 11µM* and HEK293 tox 17%.
Screening CCOCCc1nn2c(=O)cc(COC(=O)C3CCCCC3)nc2s1 returned PTHR1 agonist inactive, GLP-1R inv ag 7% and HEK293 tox 0%.
`COc1ccc(OC)c2nc3c(C(=O)NCCN(C)C)cccc3nc12` gave GLP-1R agonist -23%, PTHR1 agonist inactive, GLP-1R inv ag inconclusive and HEK293 tox 7.1µM*.
For COc1ccc(C(=O)NC(=S)N2CCN(c3ccccc3OC)CC2)cc1 the results were GLP-1R agonist 2%, PTHR1 agonist -5%, GLP-1R inv ag inconclusive and HEK293 tox 4.5µM*.
Screening Cc1ccc(N(C(=O)c2nsc(Cl)c2Cl)C(C(=O)NC2CCCC2)c2ccc(O)cc2)cc1C (stereo unspecified) returned GLP-1R agonist 5%, PTHR1 agonist -17%, GLP-1R inv ag inconclusive and HEK293 tox -1%.
For Cc1ccc(NC(=O)CSCC(=O)N(C)Cc2ccc(Cl)c(Cl)c2)cc1 the results were GLP-1R agonist 3%, PTHR1 agonist -14%, GLP-1R inv ag inconclusive and HEK293 tox -27%.
For CCCCOc1ccc(C(O)C(CN2CCOCC2)c2ccccc2)cc1 (stereo unspecified) the results were GLP-1R agonist -1%, PTHR1 agonist -25%, GLP-1R inv ag 10µM* and HEK293 tox 2%.
`COc1ccccc1CNC(=O)c1ccc(N2CCCC2)c(NC(=O)NCCC(C)C)c1` gave PTHR1 agonist -28%, GLP-1R inv ag 11% and HEK293 tox 4%.
`Cc1ccc(CNC(=O)c2cc(=O)c3cc(C)cc(C)c3o2)cc1` gave PTHR1 agonist -23%, GLP-1R inv ag 0% and HEK293 tox 0%.
`COc1ccc(-c2[nH]ncc2-c2ccc(Cl)cc2)c(O)c1` gave GLP-1R agonist -4%, PTHR1 agonist inactive, GLP-1R inv ag inconclusive and HEK293 tox -20%.
CCOC(=O)c1cnc(-n2nc(C)cc2C)nc1N(CC)CC was read as GLP-1R agonist 21%, PTHR1 agonist inconclusive, GLP-1R inv ag 0% and HEK293 tox 2.8µM*.
